Test results reported in PubChem BioAssay AID2687 (National Center for Advancing Translational Sciences (NCATS), 2010).
Active and inactive are the calls of the source.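 Rule for the calls: active = potency half-maximal inhibitory concentration below 100 µM; inconclusive = dose-dependent response but potency above 100 µM; inactive = the rest.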

Target: Lysine-specific demethylase 4E (Homo sapiens) (UniProt B2RXH2)
Assay: AlphaScreen Assay for Inhibitors of Human Jumonji Domain Containing 2E (JMJD2E)
Details: recombinant JMJD2E, H3K9me3 peptide demethylation
From the text: The fine interplay among methylation states of several lysine residues on the tails of histone proteins is a major determinant of the transcriptional state of the associated DNA coding regions and is commonly referred to as the histone code. Histone lysine demethylases catalyze the removal of methyl groups from methylated lysine sidechains on histones H3 and H4, thus antagonizing the reactions catalyzed by histone lysine methyltransferases. […] In search for novel inhibitors of JMJD2E demethylase, a member of the largest set of histone demethylases belonging to the Fe(II) and 2-oxoglutarate oxygenase (2OG) superfamily, we performed a quantitative high-throughput screen (Inglese 2006). See AID 2147 for details on the primary screen. The assay here is a secondary AlphaScreen screen used to validate follow-up compounds. References: Inglese, J., Auld, D., Jadhav, A., Johnson, R., Simeonov, A., Yasgar, A., Zheng, W. and Austin, C. […]
Assay Buffer: 50 mM HEPES pH7.5, 0.01% Tween-20, 0.1% BSA (Cohn Fraction V; Sigma A7030) Peptide: biotin-[…](me3/2)STGGKA Antibody: Abcam Ab1220, Anti-H3K9Me2 Final concentration of components in enzyme reaction: JMJD2E 5 nM, Peptide 30 nM, […] L-Ascorbic Acid, […], DMSO 0.1% Alphascreen beads made up in the dark in assay buffer and pre-incubated for 1 hour in the dark. […] Read plate on BMG Labtech Pherastar FS

Chain of Lysine-specific demethylase 4E (Homo sapiens) (B2RXH2 1-337 limits assumed): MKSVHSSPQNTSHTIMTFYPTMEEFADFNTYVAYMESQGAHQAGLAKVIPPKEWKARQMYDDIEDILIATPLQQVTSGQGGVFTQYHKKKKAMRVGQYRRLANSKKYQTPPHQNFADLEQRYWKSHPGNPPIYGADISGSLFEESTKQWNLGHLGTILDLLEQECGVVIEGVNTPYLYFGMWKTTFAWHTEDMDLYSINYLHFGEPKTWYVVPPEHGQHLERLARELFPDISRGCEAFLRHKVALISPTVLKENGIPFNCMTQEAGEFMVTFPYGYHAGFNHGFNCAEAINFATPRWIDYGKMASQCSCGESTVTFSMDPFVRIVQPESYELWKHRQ

Compound	Potency
O=S(=O)(Nc1ccc(O)c2ncccc12)c1ccccc1F	435 nM (active)
Oc1ccc(CNc2cccc(F)c2)c2cccnc12	1490 nM (active)
